Reference: the supplement of paper PMC8728848
This is one part of a sample in which the strongest signals are shown more often than they occur.

Legend:
Assay in all cases: glycan array binding signal (z-score within array); higher = stronger binding
Settings in all cases: glycan notation: IUPAC condensed, linker removed
Fuc(a1-2)Gal(b1-3)GlcNAc = target: Fuc(a1-2)Gal(b1-3)GlcNAc
How it was run: (§1)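 Glycan array data came from 3228 arrays in the Consortium for Functional Glycomics database, and only arrays with an available protein sequence were kept. Glycan names were put into IUPAC-condensed notation, and columns mapping to the same glycan were averaged. The binding signal is a within-array Z-score, averaged across arrays of one protein sequence run at different concentrations or buffers and across linkers. A negative Z-score can be read as non-binding.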

[1] = target: Fuc(a1-2)Gal(b1-3)GlcNAc(b1-3)Gal(b1-4)Glc
How it was run: as §1

Fuc(a1-2)Gal(b1-4)Glc = target: Fuc(a1-2)Gal(b1-4)Glc
How it was run: as §1

[2] = target: Fuc(a1-2)Gal(b1-4)GlcNAc(b1-2)Man(a1-3)[Fuc(a1-2)Gal(b1-4)GlcNAc(b1-2)Man(a1-6)]Man(b1-4)GlcNAc(b1-4)[Fuc(a1-6)]GlcNAc
How it was run: as §1

[3] = target: Fuc(a1-2)Gal(b1-4)GlcNAc(b1-2)[Fuc(a1-2)Gal(b1-4)GlcNAc(b1-4)]Man(a1-3)[Fuc(a1-2)Gal(b1-4)GlcNAc(b1-2)Man(a1-6)]Man(b1-4)GlcNAc(b1-4)GlcNAc
How it was run: as §1

[4] = target: Fuc(a1-2)Gal(b1-4)GlcNAc(b1-3)[Fuc(a1-3)[Gal(b1-4)]GlcNAc(b1-6)]Gal(b1-4)Glc
How it was run: as §1

[5] = target: Fuc(a1-2)Gal(b1-4)[Fuc(a1-3)]GlcNAc(b1-2)Man(a1-3)[Fuc(a1-2)Gal(b1-4)[Fuc(a1-3)]GlcNAc(b1-2)Man(a1-6)]Man(b1-4)GlcNAc(b1-4)[Fuc(a1-6)]GlcNAc
How it was run: as §1

[6] = target: Fuc(a1-2)[Gal(a1-3)]Gal(b1-3)GlcNAc(b1-3)GalNAc
How it was run: as §1

[7] = target: Fuc(a1-2)[Gal(a1-3)]Gal(b1-4)[Fuc(a1-3)]GlcNAc
How it was run: as §1

[8] = target: Fuc(a1-2)[GalNAc(a1-4)]Gal(b1-4)GlcNAc
How it was run: as §1

[9] = target: Fuc(a1-3)[Gal(b1-4)]GlcNAc(b1-2)Man(a1-3)[Fuc(a1-3)[Gal(b1-4)]GlcNAc(b1-2)Man(a1-6)]Man(b1-4)GlcNAc(b1-4)GlcNAc
How it was run: as §1

[10] = target: Fuc(a1-3)[Gal(b1-4)]GlcNAc(b1-3)GalNAc
How it was run: as §1

[11] = target: Fuc(a1-3)[Gal3S(b1-4)]GlcNAc6S
How it was run: as §1

[12] = target: Gal(a1-3)Gal(b1-3)GlcNAc(b1-2)Man
How it was run: as §1

[13] = target: Gal(a1-3)Gal(b1-4)GlcNAc(b1-3)GalNAc
How it was run: as §1

[14] = target: Gal(a1-3)[Gal(a1-4)]Gal(b1-4)GlcNAc
How it was run: as §1

[15] = target: Gal(a1-4)Gal(b1-4)GlcNAc(b1-2)Man(a1-3)[Gal(a1-4)Gal(b1-4)GlcNAc(b1-2)Man(a1-6)]Man(b1-4)GlcNAc(b1-4)GlcNAc
How it was run: as §1

Gal(b1-3)Gal(b1-4)GlcNAc = target: Gal(b1-3)Gal(b1-4)GlcNAc
How it was run: as §1

[16] = target: Gal(b1-3)GlcNAc(b1-2)Man(a1-3)[Gal(b1-3)GlcNAc(b1-2)Man(a1-6)]Man(b1-4)GlcNAc(b1-4)GlcNAc
How it was run: as §1

[17] = target: Gal(b1-3)[Fuc(a1-4)]GlcNAc(b1-3)Gal(b1-4)[Fuc(a1-3)]GlcNAc
How it was run: as §1

[18] = target: Gal(b1-4)GalNAc(b1-3)[Fuc(a1-2)]Gal(b1-4)GlcNAc
How it was run: as §1

[19] = target: Gal(b1-4)GlcNAc(b1-2)[Gal(b1-4)GlcNAc(b1-6)]Man(a1-6)[GlcNAc(b1-4)][Gal(b1-4)GlcNAc(b1-2)[Gal(b1-4)GlcNAc(b1-4)]Man(a1-3)]Man(b1-4)GlcNAc(b1-4)[Fuc(a1-6)]GlcNAc
How it was run: as §1

[20] = target: Gal(b1-4)GlcNAc(b1-3)Gal(b1-4)GlcNAc(b1-3)Gal(b1-4)GlcNAc(b1-3)Gal(b1-4)GlcNAc(b1-3)Gal(b1-4)GlcNAc(b1-3)Gal(b1-4)GlcNAc(b1-2)Man(a1-3)[Gal(b1-4)GlcNAc(b1-3)Gal(b1-4)GlcNAc(b1-3)Gal(b1-4)GlcNAc(b1-3)Gal(b1-4)GlcNAc(b1-3)Gal(b1-4)GlcNAc(b1-3)Gal(b1-4)GlcNAc(b1-2)Man(a1-6)]Man(b1-4)GlcNAc(b1-4)GlcNAc
How it was run: as §1

[21] = target: Gal3S(b1-4)[Fuc(a1-3)]Glc6S
How it was run: as §1

Gal3S6S(b1-4)GlcNAc6S = target: Gal3S6S(b1-4)GlcNAc6S
How it was run: as §1

Gal6S(b1-3)GlcNAc = target: Gal6S(b1-3)GlcNAc
How it was run: as §1

GalNAc(b1-3)GalNAc = target: GalNAc(b1-3)GalNAc
How it was run: as §1

B1: PX9937D-bvu-500-26-500 (Bacteroides vulgatus) (protein)
chain: DPVSDITDLNYWKTPEQFDSFVFGLHSRFRSHSWNMFLLGEARSDVFGGIPFGGEATQGMERFPYNTLNAENPGISGFGDLYQNINQMNLFISRTLHTDVLTESARNYYLGQVYGLRAYYMYQLYRSWGDVVFTEEPSLGFEVGKLAKAATPAAEIFEQVKKDIESSLSYFGSDYTIKEKKSLWSKAATLMLKADVYLWSAHRDGGEGDARTAKNALVDIQNNISRSNLDLMDTYQGVFAYDNKGNKEIIFTIHNELFEYNLWNGNNDLFPQADYLGKFYNADGTLINTSVENNFGIMRLMVKLENFKKFLPGDTRRDVTLKDVYNKVENGKLELVGVYPHKYWGVMNGSTRVRCDDYPIYRYSDLLLMLAEAKVLLGEDPATEINRVRRRAFGDAYDASTVGFPNQEVDKRPADAVLQERLFEFMLEGKRWYDLRRFGDSYVLDYTPAEPARLLWPINQGALTNNPLLKQTVGY
glycan array binding signal (z-score) (Fuc(a1-2)Gal(b1-3)GlcNAc): -0.32
glycan array binding signal (z-score) [1]: -0.541
glycan array binding signal (z-score) (Fuc(a1-2)Gal(b1-4)Glc): -0.401
glycan array binding signal (z-score) [2]: 2.63
glycan array binding signal (z-score) [3]: 0.277
glycan array binding signal (z-score) [4]: -0.243
glycan array binding signal (z-score) [5]: 5.16
glycan array binding signal (z-score) [6]: -0.226
glycan array binding signal (z-score) [7]: -0.096
glycan array binding signal (z-score) [8]: 1.69
glycan array binding signal (z-score) [9]: 6.27
glycan array binding signal (z-score) [10]: -0.063
glycan array binding signal (z-score) [11]: 0.002
glycan array binding signal (z-score) [12]: 4.49
glycan array binding signal (z-score) [13]: -0.404
glycan array binding signal (z-score) [14]: 2.38
glycan array binding signal (z-score) [15]: 9.96
glycan array binding signal (z-score) (Gal(b1-3)Gal(b1-4)GlcNAc): -0.412
glycan array binding signal (z-score) [16]: 4.38
glycan array binding signal (z-score) [17]: -0.383
glycan array binding signal (z-score) [18]: -0.3
glycan array binding signal (z-score) [19]: 5.5
glycan array binding signal (z-score) [20]: 2.58
glycan array binding signal (z-score) [21]: 0.78
glycan array binding signal (z-score) (Gal3S6S(b1-4)GlcNAc6S): 0.182
glycan array binding signal (z-score) (Gal6S(b1-3)GlcNAc): 1.2
glycan array binding signal (z-score) (GalNAc(b1-3)GalNAc): -0.663
